From PubChem BioAssay (NCI)
Compounds without any hit were thinned out: in the full panel of roughly 79,000, 15% have a hit. Cut-off read from the data, not from the text of the source: active = growth inhibition above about 70%; inactive = the rest.

How the values were obtained:
[1] = NCI Yeast Anticancer Drug Screen. Data for the rad50 strain (AID 155);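 note: 0% = growth of vehicle-only cultures of the same strain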; details: S. cerevisiae rad50 strain growth inhibition; at 50.0 µM; active compounds read high
Method in brief: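 DNA repair mutant yeast, compound exposure, growth read-out; inhibition is taken relative to vehicle.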

[2] = NCI Yeast Anticancer Drug Screen. Data for the mec2-1 strain (AID 157); details: S. cerevisiae mec2-1 strain, at 50.0 µM, active compounds read high
Method in brief: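 Test agents were screened against the mec2-1 yeast strain, with defined DNA repair or cell cycle alteration. Growth was scored as inhibition against vehicle-only controls.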

[3] = NCI Yeast Anticancer Drug Screen. Data for the sgs1 mgt1 strain (AID 161);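 note: 0% = growth of cultures given vehicle only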; details: S. cerevisiae sgs1 mgt1 strain, at 50.0 µM, active compounds read high
Method in brief: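 Mutant yeast exposed to compound; growth scored against vehicle-only wells.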

[4] = NCI Yeast Anticancer Drug Screen. Data for the cln2 rad14 strain (AID 165);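 note: 0% = growth equal to vehicle treated cultures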; details: S. cerevisiae cln2 rad14 strain, at 50.0 µM, active compounds read high
Method in brief: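 Growth of compound-exposed yeast (cln2 rad14 genotype) measured and expressed as inhibition relative to vehicle.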

[5] = NCI Yeast Anticancer Drug Screen. Data for the bub3 strain (AID 167); details: S. cerevisiae bub3 mutant strain, at 50.0 µM, active compounds read high
Method in brief: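 In this screen, a yeast mutant lacking normal mitotic checkpoint function is challenged with compound. Relative growth versus vehicle gives the inhibition value.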

[6] = NCI Yeast Anticancer Drug Screen. Data for the mlh1 rad18 strain (AID 175); details: S. cerevisiae mlh1 rad18 strain growth inhibition; at 50.0 µM; active compounds read high
Method in brief: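 In this whole-cell yeast screen, a strain with altered DNA damage repair is challenged with compound, and its growth is measured against matched vehicle-treated controls.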

Measured: growth inhibition

CCc1ccc(NC(C)=O)cc1C
inactive: [1] -9.5% | [2] 11.7% | [3] -0.95% | [4] 27% | [5] -1.15% | [6] -9.9%

O=C(O)c1ccncc1
inactive: [1] 12.2% | [2] -9.65% | [3] 8.1% | [4] 46.9% | [5] -2.9% | [6] 17.9%

O=S(=O)(c1ccccc1)c1ccccn1
inactive: [1] -13.1% | [2] -13.2% | [3] -19.9% | [4] 6.2% | [5] 3.7% | [6] -22.1%

Brc1c(-c2ccccc2)oc2nc3ccccc3nc12
inactive: [1] 17.2% | [2] 0.2% | [3] 0.2% | [4] 7.45% | [5] 12.6% | [6] 3.8%

COc1ccc(CCN=C2OCc3ccccc32)cc1OC
inactive: [1] 36.1% | [2] -49.6% | [3] -42.6% | [4] -18.6% | [5] -21.5% | [6] -50.7%

CCOC(=O)Cn1/c(=N/N=C(\C)c2ccc([N+](=O)[O-])o2)sc2cc(Cl)ccc21
inactive: [1] -5.75% | [2] 9.05% | [3] 4.8% | [4] 14.3% | [5] -4.15% | [6] 3.35%

Cc1cn(C2CC(O)C(CO)O2)c(=O)nc1NC1CCCCCCCCCCC1 (stereo unspecified)
inactive: [1] 1.25% | [2] 5.7% | [3] 10.1% | [4] 12.9% | [5] -5.5% | [6] -6.4%

COc1cc(/C=C2\N=C(C)OC2=O)ccc1O
inactive: [1] -2.8% | [2] -6.5% | [3] 5.7% | [4] -65.5% | [5] 2.95% | [6] 2.05%

O/N=C1\CCn2cccc21
inactive: [1] -12.1% | [2] 15.1% | [3] -18.2% | [4] 0.25% | [5] 19.4% | [6] -11.2%

O=C1C=C(N2CCCC2)CC1
inactive: [1] 18.2% | [2] 3.1% | [3] -0.2% | [4] -43% | [5] -17.1% | [6] 6.25%

CC(=NCCN=C(C)c1ccc(Br)cc1)c1ccc(Br)cc1
inactive: [1] 16.9% | [2] -6.95% | [3] -21.8% | [4] -2% | [5] 2.4% | [6] 1.1%

CCOC(=O)c1nn2c(nc1=O)sc1ccc3ccccc3c12
inactive: [1] -22% | [2] -5.7% | [3] 7.8% | [4] 32.1% | [5] 25% | [6] 2.05%

Cc1ccc(NC(=O)/C(CC(=O)c2sc(Nc3ccccc3Cl)nc2C)=N\Nc2ccc([N+](=O)[O-])cc2[N+](=O)[O-])c(C)c1
inactive: [1] -1% | [2] 17.1% | [3] 4.25% | [4] -12.1% | [5] 4.55% | [6] -4.25%

CCOC(=O)c1[nH]n(-c2ccccc2)c(=O)c1C=NC(C)=S
inactive: [1] -32.2% | [2] -25.6% | [3] -16.6% | [4] 7.1% | [5] -12% | [6] -18.9%

COC(=O)C(C)S(=O)(=O)O (stereo unspecified)
inactive: [1] -12.2% | [2] -2.5% | [3] 9.35% | [4] -80.5% | [5] 2.9% | [6] 0.3%

Cc1ccc(-n2c(O)c(N=Nc3ccccc3)c(=O)n(-c3ccccc3)c2=S)cc1
inactive: [1] 20.1% | [2] -15.7% | [3] 51.4% | [4] -30.7% | [5] -9.2% | [6] -9.85%

c1ccc2c(c1)c1c(n2CCOCCN2CCCC2)CCCC1
inactive: [1] 21.6% | [2] 2.6% | [3] 2.45% | [4] 27% | [5] 0% | [6] -55.8%

CC(=O)OCC(NC(=O)C(N)CC(=O)O)C(=O)NCC(=O)Oc1ccc([N+](=O)[O-])cc1 (stereo unspecified)
inactive: [1] 13.9% | [2] 15.7% | [3] 11.8% | [4] 12% | [5] 1.9% | [6] 5.75%

N#CC1=CCc2ccccc2N1C(=O)Oc1ccccc1
inactive: [1] 58.5% | [2] 12.7% | [3] 50% | [4] 19.4% | [5] 64.6% | [6] 47.2%

C/C(=N\NC(N)=S)C(CN(CC(C)C)CC(C)C)C(=O)Nc1ccc(C)cc1C (stereo unspecified)
inactive: [1] -18.7% | [2] 6.4% | [3] -7.15% | [4] 16% | [5] -1.15% | [6] -2.75%

O=C(c1ccc(Cl)cc1)N(C(=S)N1CCN(c2ccccc2)CC1)c1ccccc1
inactive: [1] -11.5% | [2] -25.9% | [3] -12.1% | [4] -6.3% | [5] -13.8% | [6] -15.1%
